# In PubChem BioAssay:
# Calls of active or inactive are those of the source. Unless noted, no rule for the calls is given here.
# Columns and labels:
# [1] = tested on: Wnt5a (protein binding on small-molecule microarray); assay: Wnt5a binders on small-molecule microarray, primary screen, biophysical, 635/667 nm fluorescence (AID 1142); details: 635 nm fluorescence, higher = more signal;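 also: fluorescence read at 667 nm with signal to noise per printed feature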
# [2] = cell viability in Huh7 cells, primary screen, cytotoxicity control for HCV replication inhibitor project, CellTiter-Glo luminescence, basal, 48 h (AID 1143); details: Huh7 HCV replicon, higher = more signal, called active from +8 up or from −8 down;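 also: Huh7 hepatoma cells carrying a hepatitis C replication reporter with no stimulus; test concentration not given here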
# [3] = P. aeruginosa biofilm formation inhibitors, primary screen, PAO1 strain, BacTiter-Glo luminescence, LB-PBS (AID 1144); details: 12 h, higher = more signal
# [4] = CREB reporter modulators without forskolin, primary screen, cell-based, PC12, CRE-LacZ reporter, unstimulated (AID 1145); details: no forskolin, luminescence, 4.5 h, higher = more signal, called active from +8 up or from −8 down
# [5] = CREB reporter modulators under forskolin, primary screen, cell-based, PC12, CRE-LacZ reporter, forskolin-stimulated (AID 1146); details: luminescence, 4.5 h, higher = more signal, called active from +8 up or from −8 down;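 also: PC12 cells with 6xCRE LacZ reporter stimulated by forskolin 10 µM; beta-galactosidase reporter signal reflecting CREB driven transcription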
# [6] = biological target: Streptavidin (Streptomyces avidinii) (UniProt P22629); assay: streptavidin binders on small-molecule microarray, primary screen, artefact control for SMM compound annotation, biophysical, 635/667 nm fluorescence (AID 1147); details: streptavidin binding, higher = more signal;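 also: signal reflects streptavidin binding to arrayed compounds as a control protein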
# Chain of Streptavidin (Streptomyces avidinii) (P22629 whole entry, looked up): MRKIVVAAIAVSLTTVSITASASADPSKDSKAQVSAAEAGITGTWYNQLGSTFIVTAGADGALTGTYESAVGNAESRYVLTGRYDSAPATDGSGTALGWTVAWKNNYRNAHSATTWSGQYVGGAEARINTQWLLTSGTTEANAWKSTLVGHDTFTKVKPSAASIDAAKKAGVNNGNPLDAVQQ
# [7] = small-molecule binders of probe aInhba, primary screen, biochemical, small-molecule microarray, 635/667 nm fluorescence (AID 1148); details: higher = more signal;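 also: score merges 667nm spot fluorescence with signal-to-noise for antibody binding to printed compounds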
# [8] = biological target: Torsin-1A (Homo sapiens) (UniProt O14656); assay: torsin A binders from cell lysate, primary screen, small-molecule microarray, wild-type, 635/667 nm (AID 1149); details: COS7 hTOR1A-WT lysate, 635 nm fluorescence, higher = more signal
# Chain of Torsin-1A (Homo sapiens) (O14656 whole entry, looked up): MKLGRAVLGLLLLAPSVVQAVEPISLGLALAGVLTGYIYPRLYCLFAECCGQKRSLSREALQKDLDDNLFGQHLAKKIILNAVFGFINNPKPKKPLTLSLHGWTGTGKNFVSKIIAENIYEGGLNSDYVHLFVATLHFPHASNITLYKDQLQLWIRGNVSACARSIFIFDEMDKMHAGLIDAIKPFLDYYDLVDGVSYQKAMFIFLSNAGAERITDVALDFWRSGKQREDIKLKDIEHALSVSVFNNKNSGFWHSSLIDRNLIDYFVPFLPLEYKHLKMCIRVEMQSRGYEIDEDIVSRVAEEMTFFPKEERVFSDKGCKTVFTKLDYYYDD
# [9] = biological target: Torsin-1A (Homo sapiens) (UniProt O14656); assay: small-molecule binders of mutant TOR1A in lysate, primary screen, cell lysate, small-molecule microarray, COS7 lysate, 635/667 nm fluorescence (AID 1150); details: COS7 hTOR1A mutant lysate, 635 nm fluorescence, higher = more signal;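 also: score pools 667 nm emission and signal to noise measuring lysate protein binding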
# [10] = tested on: Sonic hedgehog protein (Shh); assay: small-molecule binders of Shh protein, primary screen, biochemical, small-molecule microarray, 635/667 nm fluorescence (AID 1151); details: small-molecule microarray binding, 635 nm fluorescence; higher = more signal;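 also: Shh protein binding to compounds spotted on small-molecule microarray slides; score combines spot fluorescence intensity with signal-to-noise across triplicate slides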
# [11] = E. coli DRC41 culture turbidity changes, primary screen, E. coli filamentation inducer project, strain DRC41, OD650, 48 h (AID 1152);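 also: E. coli MC1000 strain DRC41 lacking acrAB efflux pump and sulA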; details: E. coli DRC41 (acrAB sulA), higher = more signal, called active from +8 up or from −8 down
# [12] = small-molecule binders of probe aLefty1, primary screen, biochemical, small-molecule microarray, 635/667 nm fluorescence (AID 1153); details: higher = more signal;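 also: score merges spot fluorescence with signal-to-noise ratio from the scanned slide images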
# [13] = PSAC antagonists in infected red cells, primary screen, cell-based, P. falciparum Indochina, OD700, 1 h (AID 1154); details: P. falciparum Indochina infected RBC osmotic lysis, higher = more signal, called active from +8 up or from −8 down
# [14] = PSAC antagonists in infected red cells, primary screen, cell-based, P. falciparum Indochina, OD700, 2 h (AID 1155);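 also: lysis reports solute entry through the parasite surface anion channel PSAC; channel blockers reduce lysis of infected cells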; details: P. falciparum Indochina infected erythrocytes, osmotic lysis OD700; higher = more signal, called active from +8 up or from −8 down
# [15] = osmotic lysis modulators in infected erythrocytes, primary screen, PSAC antagonist project, cell-based, P. falciparum Indochina, OD700, 3 h (AID 1156); details: higher = more signal, called active from +8 up or from −8 down
# [16] = PSAC antagonists in infected red cells, primary screen, cell-based, P. falciparum Indochina, OD700, 18 h (AID 1157); details: P. falciparum Indochina infected erythrocytes, osmotic lysis OD700, 18 h; higher = more signal, called active from +8 up or from −8 down
# [17] = modulators of S6 phosphorylation in cells, primary screen, cell-based, A549, cytoblot, luminescence, serum-stimulated (AID 1158); details: A549 phospho-S6 cytoblot, 5 h, higher = more signal;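 also: serum-stimulated A549 lung adenocarcinoma cells; signal is phosphorylated S6 detected by cytoblot immunostaining with HRP secondary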
# [18] = biological target: NADPH oxidase 2 (Homo sapiens) (UniProt P04839); assay: NOX2-dependent H2O2 signal modulators, primary screen, NOX inhibitor project, cell-based, HEK293-NOX2, PMA-stimulated, Amplex Red fluorescence (AID 1159); details: 45 min, higher = more signal, called active from +8 up or from −8 down; also: test concentration not given here
# Chain of NADPH oxidase 2 (Homo sapiens) (P04839 whole entry, looked up): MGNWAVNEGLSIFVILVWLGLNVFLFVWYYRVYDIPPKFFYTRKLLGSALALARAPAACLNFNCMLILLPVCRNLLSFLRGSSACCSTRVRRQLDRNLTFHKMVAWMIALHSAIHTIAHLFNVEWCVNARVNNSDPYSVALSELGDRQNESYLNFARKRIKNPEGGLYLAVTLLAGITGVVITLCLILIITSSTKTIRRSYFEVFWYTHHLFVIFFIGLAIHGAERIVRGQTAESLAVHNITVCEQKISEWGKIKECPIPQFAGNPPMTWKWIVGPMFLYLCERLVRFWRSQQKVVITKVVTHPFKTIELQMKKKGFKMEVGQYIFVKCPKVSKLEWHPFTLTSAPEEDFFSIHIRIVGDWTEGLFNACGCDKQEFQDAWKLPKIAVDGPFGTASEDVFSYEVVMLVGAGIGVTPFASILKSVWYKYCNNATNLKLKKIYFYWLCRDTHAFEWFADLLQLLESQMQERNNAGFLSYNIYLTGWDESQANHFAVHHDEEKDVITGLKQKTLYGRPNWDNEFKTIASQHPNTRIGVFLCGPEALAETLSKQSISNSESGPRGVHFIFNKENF
# [19] = biological target: NADPH oxidase 4 (Homo sapiens) (UniProt Q9NPH5); assay: NOX4-dependent H2O2 signal modulators, primary screen, NOX inhibitor project, cell-based, HEK293-NOX4, tetracycline-induced, Amplex Red fluorescence (AID 1160); details: 45 min, higher = more signal, called active from +8 up or from −8 down
# Chain of NADPH oxidase 4 (Homo sapiens) (Q9NPH5 whole entry, looked up): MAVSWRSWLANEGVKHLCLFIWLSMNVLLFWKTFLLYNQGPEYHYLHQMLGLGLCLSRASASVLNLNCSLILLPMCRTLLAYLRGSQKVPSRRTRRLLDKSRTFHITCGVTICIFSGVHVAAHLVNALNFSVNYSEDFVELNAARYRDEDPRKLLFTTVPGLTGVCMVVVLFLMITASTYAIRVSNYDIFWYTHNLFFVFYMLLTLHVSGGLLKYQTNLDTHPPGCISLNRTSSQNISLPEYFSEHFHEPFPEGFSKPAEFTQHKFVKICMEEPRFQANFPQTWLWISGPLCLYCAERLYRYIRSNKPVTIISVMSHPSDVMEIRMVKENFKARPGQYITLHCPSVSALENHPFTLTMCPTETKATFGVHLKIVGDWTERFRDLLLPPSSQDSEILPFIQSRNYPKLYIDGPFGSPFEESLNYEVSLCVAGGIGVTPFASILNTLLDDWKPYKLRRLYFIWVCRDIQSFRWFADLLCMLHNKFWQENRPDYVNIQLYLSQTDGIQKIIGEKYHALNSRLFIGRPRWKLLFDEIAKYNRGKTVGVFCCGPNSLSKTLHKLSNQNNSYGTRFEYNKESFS
# [20] = biological target: NADPH oxidase 5 (Homo sapiens) (UniProt Q96PH1); assay: NOX5-dependent H2O2 signal modulators, primary screen, NOX inhibitor project, cell-based, HEK293-NOX5, Amplex Red fluorescence (AID 1161); details: HEK293-NOX5, ionomycin, 45 min, higher = more signal
# Chain of NADPH oxidase 5 (Homo sapiens) (Q96PH1 whole entry, looked up): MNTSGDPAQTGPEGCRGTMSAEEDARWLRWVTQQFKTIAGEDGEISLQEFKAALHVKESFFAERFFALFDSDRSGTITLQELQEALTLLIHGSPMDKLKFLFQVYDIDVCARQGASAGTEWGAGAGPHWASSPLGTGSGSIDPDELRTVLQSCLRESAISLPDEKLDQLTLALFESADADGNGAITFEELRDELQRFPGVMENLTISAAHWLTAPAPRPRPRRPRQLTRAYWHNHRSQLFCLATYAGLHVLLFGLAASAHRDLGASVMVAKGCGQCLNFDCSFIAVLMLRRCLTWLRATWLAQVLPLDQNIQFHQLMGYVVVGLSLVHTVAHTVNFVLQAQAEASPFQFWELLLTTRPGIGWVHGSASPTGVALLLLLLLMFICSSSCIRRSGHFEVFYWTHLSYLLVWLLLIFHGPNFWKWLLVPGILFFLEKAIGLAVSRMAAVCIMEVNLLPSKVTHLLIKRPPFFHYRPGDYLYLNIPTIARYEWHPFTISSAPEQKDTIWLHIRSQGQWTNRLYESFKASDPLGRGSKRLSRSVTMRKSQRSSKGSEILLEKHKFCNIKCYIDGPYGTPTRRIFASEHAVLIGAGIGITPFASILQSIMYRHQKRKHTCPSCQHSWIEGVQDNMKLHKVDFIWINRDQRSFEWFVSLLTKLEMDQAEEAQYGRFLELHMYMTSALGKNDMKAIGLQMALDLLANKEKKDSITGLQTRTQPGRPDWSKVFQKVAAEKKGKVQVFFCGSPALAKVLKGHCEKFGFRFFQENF
SMILES,composite z-score [1],z-score [2],z-score [3],z-score [4],z-score [5],composite z-score [6],composite z-score [7],composite z-score [8],composite z-score [9],composite z-score [10],z-score [11],composite z-score [12],z-score [13],z-score [14],z-score [15],z-score [16],z-score [17],z-score [18],z-score [19],z-score [20]
CCCCCCC#C[Si](O[C@H](c1ccccc1)c1cn(Cc2cccc(Cl)c2)nn1)(C(C)C)C(C)C,-0.14,-0.736 (inactive),-0.628 (inactive),-1.12 (inactive),-0.687 (inactive),0.967,0.0367,0.317,0.213,0.179,1.9 (inactive),-0.142,0.876 (inactive),0.886 (inactive),0.0206 (inactive),0.162 (inactive),0.635,-0.706 (inactive),-0.705 (inactive),-0.576
[N-]=[N+]=Nc1ccccc1C[C@]1(C(=O)NCCN2CCOCC2)N=C(c2ccc(OCCCO)cc2)O[C@H]1c1ccccc1N=[N+]=[N-],0.682,-3.68 (inactive),-0.933 (inactive),0.573 (inactive),-1.29 (inactive),0.678,0.726,0.818,0.954,0.926,1.11 (inactive),0.628,27.7 (active),23.2 (active),1.35 (inactive),4.41 (inactive),1.75,-2.69 (inactive),0.686 (inactive),-1.15
CCCC=C(CCC)[C@@H](NC(=O)Cc1ccccc1)c1ccc(C(=O)OC)cc1,0.372,-2.2 (inactive),0.354 (inactive),0.0041 (inactive),0.545 (inactive),1.68,0.376,-0.0377,-0.414,-0.284,-1.45 (inactive),1.47,1.19 (inactive),0.194 (inactive),-0.0448 (inactive),0.25 (inactive),-0.504,-0.458 (inactive),0.261 (inactive),1.89
C#CCNS(=O)(=O)N(C)C,-0.006,0.251 (inactive),-0.441 (inactive),-0.882 (inactive),0.526 (inactive),0.0573,-0.222,0.073,0.0442,0.666,1.14 (inactive),-0.103,0.132 (inactive),0.262 (inactive),-0.395 (inactive),0.0625 (inactive),0.32,-0.533 (inactive),0.183 (inactive),0.112
COc1ccc([Si](C)(C)[C@H]2[C@H](CCO)O[C@@]3(C(=O)N(Cc4cccc(N5CCOC5=O)c4)c4ccccc43)[C@@H]2C)cc1,0.217,-5.72 (inactive),-0.112 (inactive),0.907 (inactive),-0.827 (inactive),0.71,-0.0736,-0.0637,-0.217,1.47,-0.286 (inactive),-0.0917,31.7 (active),29.4 (active),1.37 (inactive),3.36 (inactive),0.469,-1.96 (inactive),0.553 (inactive),0.479
COC(=O)C(CC#Cc1ccc2c(c1)[C@]1(C(=O)N2)[C@H](c2ccc(O)cc2)N2[C@H](c3ccccc3)[C@H](c3ccccc3)OC(=O)[C@H]2[C@@H]1C(N)=O)C(=O)OC,-0.206,-1.94 (inactive),-1.56 (inactive),0.212 (inactive),-0.615 (inactive),-1.42,-0.153,-1.15,-0.491,-0.907,2.05 (inactive),-0.216,1.09 (inactive),1.58 (inactive),0.6 (inactive),1.3 (inactive),1.39,0.222 (inactive),0.356 (inactive),-0.453
COC(=O)[C@@]1(Cc2ccc(OC)cc2)[C@H]2c3cc(C(=O)N4CCCC4)n(CCF)c3C[C@H]2CN1C(=O)c1ccccc1,2.55,-2.46 (inactive),-0.129 (inactive),0.972 (inactive),0.325 (inactive),1.5,2.05,-0.0089,0.619,-0.801,-1.28 (inactive),2.49,10.4 (active),1.42 (inactive),2.39 (inactive),1.13 (inactive),0.181,-0.201 (inactive),-2.52 (inactive),-3.65
COc1ccccc1CN1C(=O)c2ccccc2[C@@H](C(=O)NCC(C)C)[C@@H]1c1ccc(CO)cc1,0.572,-0.922 (inactive),0.34 (inactive),-0.258 (inactive),-0.992 (inactive),-0.378,-0.145,-0.114,0.526,0.0072,1.08 (inactive),-0.0061,1.12 (inactive),0.157 (inactive),1.23 (inactive),0.206 (inactive),-0.195,1.78 (inactive),-0.496 (inactive),1.67
CC(C)(C)OC(=O)CC[C@]1(C(=O)N2CCCCC2)N=C(c2ccc(OCCCO)cc2)O[C@H]1c1ccccc1CN=[N+]=[N-],1.13,-3.42 (inactive),-0.596 (inactive),0.927 (inactive),-0.707 (inactive),0.835,0.927,0.635,1.17,0.251,2.54 (inactive),1.66,21.9 (active),4.95 (inactive),0.768 (inactive),0.158 (inactive),1.89,-0.683 (inactive),1.56 (inactive),0.95
COCCCNC(=O)[C@@]1(C)c2ccccc2C(=O)N(c2ccc(C)cn2)[C@H]1c1ccc(CO)cc1,-0.259,0.616 (inactive),-0.252 (inactive),0.0279 (inactive),0.208 (inactive),-1.4,-0.202,0.152,-1.17,-0.0308,-0.0018 (inactive),-0.341,0.833 (inactive),-0.186 (inactive),0.0037 (inactive),-0.211 (inactive),-0.161,-1.02 (inactive),-0.261 (inactive),-1.7
CC(=O)NCCCC[C@@H]1NC(=O)[C@@H]2C[C@H](C(=O)NCCCC[N+](C)(C)C)[C@H](c3cccc(OCCO)c3)N2C1=O,0.198,-0.283 (inactive),-0.192 (inactive),-0.532 (inactive),-0.441 (inactive),-0.407,-0.0471,2.44,1.83,1.89,-0.832 (inactive),0.206,1.63 (inactive),0.372 (inactive),-0.122 (inactive),0.154 (inactive),-0.246,0.151 (inactive),-0.0151 (inactive),1.29
O=C1N(CCS(=O)(=O)c2ccccc2)c2ccccc2[C@H]2OC(c3ccc(OCCCO)cc3)=N[C@@]12CCS(=O)(=O)c1ccccc1,1.52,-1.61 (inactive),1 (inactive),3.35 (inactive),-0.168 (inactive),0.842,1.08,0.766,1.03,1.66,0.401 (inactive),0.582,28.2 (active),26.3 (active),3.35 (inactive),4.36 (inactive),-0.357,1.76 (inactive),0.492 (inactive),1.46
COc1ccc([Si](C)(C)[C@@H]2[C@@H](CC(=O)N(CCO)Cc3ccccc3)O[C@]3(C(=O)N(C)c4c(Br)cc(C)cc43)[C@H]2C)cc1,0.312,-5.28 (inactive),0.336 (inactive),18.2 (active),0.429 (inactive),-0.212,-0.152,0.268,-0.0496,1.91,-1.98 (inactive),-0.103,26.6 (active),14.2 (active),0.233 (inactive),2.09 (inactive),0.336,-1.91 (inactive),-0.00605 (inactive),-1.28
CC(C)[Si](C#C[Si](C(C)C)(C(C)C)C(C)C)(O[C@H](C)c1cn(Cc2cccc(Cl)c2)nn1)C(C)C,-0.0078,-0.219 (inactive),-1.25 (inactive),-0.71 (inactive),-0.399 (inactive),0.534,-0.101,0.781,0.262,0.632,2.58 (inactive),-0.195,1.23 (inactive),0.881 (inactive),-0.125 (inactive),0.702 (inactive),0.712,0.501 (inactive),0.312 (inactive),-0.162
COC(=O)[C@@]1(Cc2ccc(F)cc2)[C@H]2c3cc(C(=O)N4CCCC4)n(Cc4ccccc4)c3C[C@H]2CN1C(=O)c1ccccc1,0.379,-3.69 (inactive),0.195 (inactive),-0.368 (inactive),0.339 (inactive),1.38,-0.0413,0.0257,0.72,-0.447,-1.25 (inactive),0.216,4.64 (inactive),0.899 (inactive),2.65 (inactive),1.26 (inactive),0.178,-0.165 (inactive),0.648 (inactive),-1.48
COC(=O)[C@@]1(Cc2ccc(OC)cc2)[C@H]2c3cc(C(=O)N4CCCC4)n(CCc4ccc(O)c(OC)c4)c3C[C@H]2CN1C(=O)c1ccccc1,0.0928,-0.666 (inactive),-0.414 (inactive),2.5 (inactive),1.04 (inactive),0.199,0.12,0.168,0.774,-0.909,-1.82 (inactive),0.128,2.81 (inactive),0.626 (inactive),0.394 (inactive),0.594 (inactive),0.389,-0.124 (inactive),-1.39 (inactive),-2.06
Cc1ccc(N2C(=O)c3ccccc3[C@](C)(C(=O)NC(C)C)[C@@H]2c2ccc(CO)cc2)nc1,-0.281,0.328 (inactive),0.306 (inactive),0.155 (inactive),0.521 (inactive),-1.78,-0.289,-3.17,0.758,-0.974,1.07 (inactive),-0.275,0.641 (inactive),0.414 (inactive),0.18 (inactive),0.232 (inactive),0.274,0.358 (inactive),-0.357 (inactive),-0.363
